Molecules are shown by their SMILES. Where “and” joins values, the source holds several entries; their conditions need not be identical. Identical values can stand only once. Results filed as inconclusive are left out. A call without a number means that no potency is given here. The source holds several records for some structures; these can differ, active in one and inactive in another. Calls of active or inactive are those of the source. The call rests on the fitted dose curve. Starred links: 1 amine or outer side, 2 acyl side, 3 side chain; linkers in the order of their positions; H or OH if unused. Positions of bridges follow the written chain, without caps; N, C: chain ends. Non-standard residues stand in square brackets, D forms with d. Residues, ends and D or L forms follow the SMILES beside them. Chains are numbered I, II in the order given. Actinocin(9to1) = Cc1c2oc3c(C)ccc(C(=O)[*:1])c3nc-2c(C(=O)[*:2])c(N)c1=O; NMeV = CN[C@H](C(=O)O)C(C)C; Sar = CNCC(=O)O
Potency means the concentration at half of the fitted maximal effect.

This assay in a line: qHTS assay to identify small molecule agonists of the NFkB signaling pathway - cell viability counter screen (AID 1159515). Further: nearly all actives have a fitted effect of over 55% in size. Conditions: NFkB-bla ME-180 viability, CellTiter-Glo luminescence, 5 h; series mostly up to 61 µM. An excerpt: National Center for Advancing Translational Sciences [NCATS]
NIH Chemical Genomics Center [NCGC]
U.S. Environmental Protection Agency [EPA]
National Institutes of Environmental Health Sciences [NIEHS]
National Toxicology Program [NTP]
U.S. Food and Drug Administration [FDA]
Transcription factors and their stimulated target gene expression play pivotal roles across many cellular processes including responses to environmental stimuli. Proper regulation of associated pathways is critical to maintain cell health and function. Constitutive activation of transcription factor pathways has been implicated in tumors as it may block cellular functions such as apoptosis and lead to invasion and metastasis. One important transcription factor that stimulates gene expression in response to cytokines, UV radiation, and other stimuli is nuclear factor-kappa B (NFkB). To measure activation of the NFkB pathway, the CellSensor NFkB-bla ME-180 cell line (Life Technologies, Carlsbad, CA) that stably expresses beta-lactamase reporter gene under the regulation of a NF-kB response element was used. This assay allows measurement of the NFkB pathway activity induced by compounds in a ME-180 cell line. This system quantitates NF-kB activity using a FRET-based assay system where beta-lactamase expression disrupts FRET, allowing for fluorescent measurement of activity. This cell line has been used to screen the Tox21 10K compound library and to identify compounds that induce the NFkB pathway activity. The cytotoxicity of the Tox21 compound library against the NFkB-bla ME-180 cell line was tested in parallel by measuring cell viability using the CellTiter-Glo assay in the same wells.
Tox21 Assay Protocol Summary:
NFkB-bla ME-180 cells were dispensed at 2,000 cells/6 uL of assay medium per well into black wall/clear-bottom 1536-well plates using a Multidrop Combi (ThermoFisher Scientific, Waltham, MA) dispenser. After the assay plates were incubated at 37 C and 5% CO2 for an overnight, 23 nL of compounds dissolved in DMSO, positive controls or DMSO only was transferred to the assay plate by a Pintool station (Kalypsys, San Diego, CA). The assay plates were incubated at 37 C and 5% CO2 for 5 hr. One uL of LiveBLAzer B/G FRET substrate (Life Technologies) was added using a Flying Reagent Dispenser (Aurora Discovery, San Diego, CA) and the plates were incubated at room temperature for 1.5 hr. Fluorescence intensity (405 nm excitation, 460 nm and 530 nm emissions) was measured using an Envision plate reader (PerkinElmer, Shelton, CT). For cytotoxicity, 3 ul/well of CellTiter-Glo reagent was added into the assay plates using an FRD. After 30 min incubation at room temperature, the luminescence intensity was measured using a ViewLux plate reader (PerkinElmer).
On the technique in general: qHTS replaces the single test concentration by a dilution series.
As for `C=CS(=O)(=O)O`, the Potency result was “inactive”.

With `C#CC(C)(CC)OC(=O)c1ccccc1C(=O)O` (stereo not given), the Potency entry is “inactive”.

Take `Nc1nc2ccccc2[nH]1`: the Potency result was “inactive”.

On to `CC(C)CCOCc1ccccc1`, for which the Potency result was “inactive”.

Turning to `O=C(O[C@@H]1Cc2c(O)cc(O)cc2O[C@@H]1c1cc(O)c(O)c(O)c1)c1cc(O)c(O)c(O)c1`, the Potency entry is “inactive”.

Regarding `C/C=C/c1ccc(OCC)c(O)c1`, the Potency result was “inactive”.

With `C=CC(=O)OCCCCCCCC`, the Potency result is “inactive”.

`CC(C)(C)NC(=O)[C@@H]1CN(Cc2cccnc2)CCN1C[C@@H](O)C[C@@H](Cc1ccccc1)C(=O)N[C@H]1c2ccccc2C[C@H]1O`: the Potency entry is “inactive”.

Regarding `Nc1nc(=S)c2[nH]cnc2[nH]1`, the Potency entry is “inactive”.

Regarding `CC[C@H]1CN2CCc3cc(OC)c(OC)cc3[C@@H]2C[C@@H]1C[C@H]1NCCc2cc(OC)c(OC)cc21`, the Potency result is “inactive”.

Regarding `c1cnc2cc3c(cc2n1)C1CNCC3C1`, the Potency entry is “inactive”.

As to `CCCCOCCOC(=O)c1ccccc1C(=O)OCCOCCCC`, the Potency result was “inactive”.

In the case of `Cc1cc(C(C)(C)C)c(O)c(C(C)(C)C)c1`, the Potency result was “inactive”.

As for `CCN(CC)C(=S)SSC(=S)N(CC)CC`, the Potency was 1 µM (active) and inactive.

As for `Cc1occc(=O)c1OC(=O)C(C)C`, the Potency result is “inactive”.

With `Nc1cc(Cl)c(-c2cc(Cl)c(N)cc2Cl)cc1Cl`, the Potency was 48.9 µM (active) and 54.9 µM (active).

In the case of `COc1cc(C(=S)N2CCOCC2)ccc1O`, the Potency result was “inactive”.

Turning to `O=C(Oc1ccccc1)c1ccccc1O`, the Potency result is “inactive”.

Consider `CC(=O)CC(C)=O`, for which the Potency entry was “inactive”.

Consider `OCCOCCN1CCN(C(c2ccccc2)c2ccc(Cl)cc2)CC1` (stereo not given), for which the Potency result is “inactive”.

On to `Cc1cccc2n[nH]nc12`, for which the Potency result was “inactive”.

Regarding `CC(=O)N[C@@H](CS)C(=O)O`, the Potency entry is “inactive”.

As to `CCCOC(=O)c1cc(O)c(O)c(O)c1`, the Potency entry was “inactive”.

Consider `c1cc(C(c2ccc(OCC3CO3)cc2)C(c2ccc(OCC3CO3)cc2)c2ccc(OCC3CO3)cc2)ccc1OCC1CO1` (stereo not given), for which the Potency entry was “inactive”.

Regarding `Cc1c2oc3c(C)ccc(C(=O)N[C@@H]4C(=O)N[C@H](C(C)C)C(=O)N5CCC[C@H]5C(=O)N(C)CC(=O)N(C)[C@@H](C(C)C)C(=O)O[C@@H]4C)c3nc-2c(C(=O)N[C@@H]2C(=O)N[C@H](C(C)C)C(=O)N3CCC[C@H]3C(=O)N(C)CC(=O)N(C)[C@@H](C(C)C)C(=O)O[C@@H]2C)c(N)c1=O` (I: T[dV]P[Sar][NMeV] / II: T[dV]P[Sar][NMeV]; ester I:1-I:C, II:1-II:C; linker I:N-II:N via Actinocin(9to1)), the Potency entry is “inactive”.

As for `CC(=O)Nc1ccc(C(=O)CCl)cc1`, the Potency entry was “inactive”.

On to `CC(C)(C)c1ccc(O)c(C(C)(C)C)c1`, for which the Potency is 48.8 µM (active) and 49 µM (active).

On to `O`, for which the Potency result was “inactive”.

Take `CC(C)CCOC(=O)c1ccc(N(C)C)cc1`: the Potency entry is “inactive”.

Turning to `Cc1cccc([N+](=O)[O-])c1C(=O)O`, the Potency result is “inactive”.

With `COC(=O)/C=C/c1ccccc1`, the Potency entry is “inactive”.

With `Oc1c(Cl)cc(Cl)c(Cl)c1Cc1c(O)c(Cl)cc(Cl)c1Cl`, the Potency was 34.6 µM (active) and 43.6 µM (active).

Consider `NC(=Nc1ccccc1)Nc1ccccc1`, for which the Potency result is “inactive”.

On to `O=C(O)Cn1cnnn1`, for which the Potency result is “inactive”.

`CC(C)(C)c1cc(C(C)(C)C)c(O)c(C(C)(C)C)c1`: the Potency entry was “inactive”.

With `OCCN1CCNCC1`, the Potency entry is “inactive”.

As for `CC1COC(=O)O1` (stereo not given), the Potency result is “inactive”.

As to `CC(=O)C1=C(C)[C@@H]2C[C@@]3(C1)[C@H](C)CC[C@H]3C2(C)C`, the Potency entry was “inactive”.

In the case of `COc1ccc(Cc2cnc(N)nc2N)cc1OC`, the Potency entry is “inactive”.

Regarding `CCOc1ccc2c(c1)C(C)=CC(C)(C)N2`, the Potency entry was “inactive”.

These data come from PubChem BioAssay (Tox21).
